Rows were chosen to be rich in hits. Some 7.8% of all compounds tested hit in one or more screens of this group.
Marburg entry inh: blocks Marburg virus binding to or entry into cells; Marburg virus pseudotyped entry inhibition, cell reporter; Potency, µM (titrated, usually from 37.8 µM), inactives show at the top dose activity change, negative = inhibition, usual class: inhibitors; 300,000 compounds, 1.8% hits; AID 540276; calls by dose curve; tested in HEK293 cells; also: potency is read from the fitted curve at half-maximal effect
HCMV antiviral: human cytomegalovirus inhibition; HFF cells, HCMV-luciferase reporter, 72 h; stronger effect = lower value; activity change, negative = inhibition, % at 57.5 µM; 410,000 compounds, 4.5% hits; AID 1259415; in the data active = activity change below about -60%; inconclusive = no clear call, values can overlap the other calls; inactive = above about -39%
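Luciferase read-out from HCMV-luciferase-infected HFFs (MOI 1 PFU/cell) 72 h post infection at 37C; compounds added after 16 h cell attachment; activity normalized between buffer-only basal and Salinomycin (10uM) inhibitor controls.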
Lassa entry inh: Lassa virus entry inhibition | Potency, µM (highest dose often 37.9 µM), inactives show at the top dose activity change, negative = inhibition, actives largely listed as inhibitors | Lassa virus pseudotype entry inhibition, cell reporter | 300,000 compounds, 1.2% hits | AID 540256; calls by dose curve; tested in HEK293 cells; also: potency is read from the fitted curve at half-maximal effect; nearly all actives have a fitted effect of over 50% in size
Vaccinia mCherry: inhibitors of vaccinia virus infection (mCherry reporter signal); Vaccinia virus mCherry reporter infection, fluorescence; 310,000 compounds, 0.63% hits; Potency, µM (highest dose often 36.5 µM), for the others: top-dose activity change, negative = inhibition, most hits filed as inhibitors; calls by dose curve; tested in A549 cells; also: potency is read from the fitted curve at half-maximal effect; nearly all actives have a fitted effect of over 35% in size
HCV inhibitor: inhibitors of hepatitis C virus infection | Huh7.5.1 HCVcc-Cre infection, luciferase reporter, 44 h | Potency, µM (highest dose often 41.8 µM), for the others: top-dose activity change, negative = inhibition, usual class: inhibitors | 340,000 compounds, 3.4% hits; active = well fitted inhibition curve with a large enough effect; inconclusive = small, poorly fitted or top-dose-only effect, or another doubt; inactive = no such curve, though single readings can be large or run the other way; also: potency is read from the fitted curve at half-maximal effect
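Cells (1,000/well) were plated 4 h before compound, then infected with HCVcc-Cre virus (~0.5 moi). After 44 h further culture, infection was read as luciferase luminescence following a 15 min substrate incubation at room temperature.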
VACV Venus inh: inhibitors of vaccinia virus (Venus reporter) | Vaccinia virus Venus reporter expression, fluorescence | Potency, µM (top dose mostly 36.5 µM), for the others: at the top dose activity change, negative = inhibition, most hits filed as inhibitors | 330,000 compounds, 0.46% hits | AID 720580; calls by dose curve; tested in A549 cells; also: potency is read from the fitted curve at half-maximal effect; nearly all actives have a fitted effect of over 30% in size
Active calls of the source: *; i = inactive; ? = inconclusive; . = not tested or not shown; ! = not confirmed by another sample; [ ] = dose if it differs, or a comment. % is scaled to controls: 0 for no effect and ±100 for the full control effect.

SMILES | Marburg entry inh | HCMV antiviral | Lassa entry inh | Vaccinia mCherry | HCV inhibitor | VACV Venus inh
c1ccc(Cn2nnnc2C(c2ccccc2)N2CCN(Cc3ccncc3)CC2)cc1 (stereo unspecified) | . | . | . | -6% | . | -14%
OC(C#CCN1CCCCC1)(c1ccccc1)c1ccccc1 | ? | -16 | 1%[46.1 µM] | -18% | ? | -5%
O=C(Cc1n[nH]c(=O)c2ccccc12)OCC(=O)c1ccc2c(c1)OCCO2 | ? | -87* | ? | . | -8% | .
COc1ccc(Cl)cc1Nc1nc(-c2sc(NC(=O)c3ccco3)nc2C)cs1 | . | -32 | . | -27% | 2.5µM* | -23%
O=C(Nc1ncc(Cc2cccc(Cl)c2)s1)c1cccs1 | 10µM* | 80 | 8.9µM* | -28% | 22µM* | ?
CCCCN(CC)C(=O)Cn1nc(C)c2c(C)n(-c3ccccc3)nc2c1=O | . | -4 | 10%[46.1 µM] | -9% | . | -7%
CCc1ccc2c(O)c3c(cc2c1C(=O)OC)C(=O)c1c(O)ccc(O)c1C3=O | . | . | . | -4% | . | 3%
COc1ccc(NC(=O)Nc2ccccc2OC)cc1 | 9% | 60 | 0% | 0% | -12% | -6%
O=C(CCc1ccccc1)NCc1ccncc1 | . | 32 | . | . | 10% | .
COc1ccc(-c2cc(C)no2)cc1S(=O)(=O)N1CCN(c2ccccc2F)CC1 | . | ? | ? | i | 7.1µM* | ?
CCc1cnc2c(c1SCC(=O)Nc1ccc(OC)c(OC)c1)c(=O)n(C)c(=O)n2C | . | -11 | 0%[46.1 µM] | -12% | . | -11%
Cc1ccsc1/C=C/C1=Cc2c(sc(NC(=O)CSc3n[nH]c(N)n3)c2C#N)C(C)(C)C1 | ? | -20 | ? | ? | 11µM* | ?
CC1(C)CC(=O)C(N=Nc2cc(C(F)(F)F)ccc2Cl)=C(O)C1 | . | -62* | . | . | -19% | .
CC(=O)OCc1c(-c2ccccc2)c2cc([N+](=O)[O-])ccc2n1C | -28%[46.1 µM] | -77* | 19%[46.1 µM] | -14% | 13µM* | -20%
COc1ccccc1NS(=O)(=O)c1cc(N/C(=N\S(=O)(=O)c2ccccc2)c2ccc(F)cc2)ccc1Cl | ? | -5 | ? | -4% | 35µM* | -21%
Cc1cc(C(=O)CSc2nnc(N)s2)c(C)n1Cc1cccs1 | 1.6µM* | -34 | 0.35µM* | -15% | ? | -25%
COc1ccc(-c2nnc(SCC(=O)c3cc(C)n(Cc4cccs4)c3C)o2)cc1 | -1% | -18 | 18% | -9% | 1% | -4%
FC(F)(F)c1ccccc1CN1CCCC(N2CCN(c3ccccc3)CC2)C1 (stereo unspecified) | . | -61* | . | . | 9% | .
COCC1CCCCN1C(=O)c1ccc2oc(CCc3ccccc3)nc2c1 (stereo unspecified) | ? | 33 | 0% | -3% | . | -20%
C#CCN(C[C@@H]1[C@@H](OC(=O)NCc2ccc(OC)c(OC)c2)[C@@H](OC(=O)NCc2ccc(OC)c(OC)c2)Cn2c(=O)ccc(=O)n21)S(=O)(=O)c1ccc(C)cc1 | . | -107* | . | ? | . | ?
O=C(Nc1ccc(-n2ccc(C(F)(F)F)n2)cc1)Nc1cccc(Cl)c1 | . | -84* | . | . | . | .
Cc1cccc(OCCN2CSC(=S)N(C)C2)c1 | -27% | -2 | -15% | -20% | 11% | -15%
CC1CCN(S(=O)(=O)c2ccc3c(c2)N(CC(=O)O)C(=O)CO3)CC1 | . | -23 | 18%[46.1 µM] | -4% | . | -20%
CSc1ccc2c(c1)C(N1CCN(C)CC1)Cc1ccccc1S2 (stereo unspecified) | 6.3µM* | -75*! | 18µM* | ? | ? | ?
Cc1ccc(C(CNC(=O)Nc2ccc(Cl)cc2)N2CCN(C)CC2)cc1 (stereo unspecified) | ? | -21 | ? | -25% | 13µM* | -19%
SMILES | Marburg entry inh | HCMV antiviral | Lassa entry inh | Vaccinia mCherry | HCV inhibitor | VACV Venus inh
CN(C(=O)CSc1nc(-c2ccccc2)c(-c2ccccc2)o1)C1CCS(=O)(=O)C1 (stereo unspecified) | -15% | -64* | -13% | . | ? | .
O=C(CSc1n[nH]c(-c2ccccc2)n1)N1CCN(c2ccccc2F)CC1 | . | -5 | 7%[46.1 µM] | -10% | . | -10%
Cc1cccc(N(C(=O)c2nsc(Cl)c2Cl)C(C(=O)NC2CCCC2)c2ccc(O)cc2)c1C (stereo unspecified) | ? | ? | 7.3µM* | -18% | ? | -27%
COc1cc(OC)c2c(-c3ccccc3)cc(=O)oc2c1C(CC(=O)N1CCOCC1)c1ccc(N(C)C)cc1 (stereo unspecified) | . | 7 | . | -10% | -17% | -20%
COc1ccccc1Oc1nc(-c2ccccc2)cc(C)c1S(C)(=O)=O | ? | -13 | -18% | . | ? | -16%
Cc1cc(S(=O)(=O)NCc2ccccc2)ccc1OCC(=O)Nc1cccc([N+](=O)[O-])c1 | 12µM* | -8 | ? | ? | ? | ?
O=S(=O)(NCCc1csc2nc(-c3ccc(Cl)cc3)nn12)c1ccc2c(c1)OCCO2 | . | -34 | -1%[46.1 µM] | -24% | . | -19%
CC(=O)c1ccc(-c2ccc3c4c(ccc3c2)OC(CNC(=O)[C@@H]2CCCN2C(C)=O)C4)s1 (stereo partly specified) | . | . | . | -3% | . | -17%
COc1ccccc1/C=C1\SC(=S)N(CCC(=O)NCCc2ccc(O)cc2)C1=O | ? | -75* | ? | ? | ? | ?
COc1cc(/C=C/C(=O)C2C(=O)C=C(C)OC2=O)cc(OC)c1O (stereo unspecified) | 1% | -90* | -29% | 58% | ? | 82%
Cc1ccc(S(=O)(=O)N(C)c2cccc3c2S(=O)(=O)N([C@H](C)c2ccccc2)C[C@@H](COCc2ccccc2)O3)cc1 | . | -65* | . | . | . | .
COc1c2ccccc2nn1-c1ccc(-c2cn(Cc3ccccc3)nn2)cc1 | . | -28 | . | . | . | .
CCN(CC)c1nc(Nc2ccc([N+](=O)[O-])cc2)nc(N(CC)CC)n1 | . | 25 | . | . | 11µM* | .
O=C(Nc1ccc(Cl)cc1)N1CCSC1=NCc1ccccc1 | 17% | -31 | -1% | -16% | 13% | -13%
CCCCCNC(=O)CCCCCn1c(=O)[nH]c2ccsc2c1=O | ? | -6 | 20%[46.1 µM] | -3% | . | 3%

Screens (PubChem)
